Screening data deposited in PubChem BioAssay by several laboratories.
hcDAF12 agonist: activates DAF-12 receptor from parasite H. contortus. HEK293 hcDAF-12 lit1-tk-luc reporter, luminescence; 0% DMSO, 100% Δ7-dafachronic acid. activation, % at 6.8 µM. hit rate 1.4% among 370,000;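 active means activation above the mean of all tested compounds plus 3 SD, cut at about 5.5% in these data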
NF-kB expr up: raises NF-kB expression in human neuronal cells. hit rate 1.6% among 190,000. AID 1239. NF-kB reporter expression; active compounds read high. fold change at 12.5 µM; in the data active means fold change above about 3.3
hgDAF-12 ag: hgDAF-12 agonism, primary luciferase screen | HEK293 GAL4-hgDAF12 UAS-luciferase reporter, agonist luminescence; normalized to butyrate control | activation, % at 6.8 µM | hit rate 1.8% among 370,000;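 active means activation above a cutoff set at the mean of all screened compounds plus 3 SD, cut at about 10% in these data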
APP 5'UTR act: activates APP 5'UTR luciferase reporter | SH-SY5Y APP 5'UTR luciferase reporter, luminescence; zero percent = DMSO vehicle wells | activation, % at 2 µM | hit rate 1% among 190,000 | AID 1276;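 active means activation above a set limit, based on mean plus 3 SD of controls, cut at about 140% in these data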
ssDAF12 agonist: activators of S. stercoralis DAF-12 nuclear receptor; HEK293 ssDAF-12/GRIP1 lit1-tk-luc reporter, luminescence; % of 3 µM dafachronic acid response; activation, % at 6.8 µM; hit rate 1% among 370,000; AID 652126;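 active means activation above the mean over all tested compounds plus 3 SD, cut at about 0.9% in these data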
LXRb hcDAF ctr: counter-screen for hcDAF-12 agonists: agonists of human LXR-beta; 3,400 tested, under 10 active; shares compounds with hcDAF12 agonist; HEK293 Gal4-LXR tk-luc reporter, luminescence, 24 h; normalized: DMSO 0%, positive control 100%; AID 743027; activation, % at 6.8 µM;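 active means mean percent activation of the reporter above a cutoff set as the average over tested compounds plus their standard deviation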
Target sequence (P55055 whole entry, looked up, the tested form may be a part): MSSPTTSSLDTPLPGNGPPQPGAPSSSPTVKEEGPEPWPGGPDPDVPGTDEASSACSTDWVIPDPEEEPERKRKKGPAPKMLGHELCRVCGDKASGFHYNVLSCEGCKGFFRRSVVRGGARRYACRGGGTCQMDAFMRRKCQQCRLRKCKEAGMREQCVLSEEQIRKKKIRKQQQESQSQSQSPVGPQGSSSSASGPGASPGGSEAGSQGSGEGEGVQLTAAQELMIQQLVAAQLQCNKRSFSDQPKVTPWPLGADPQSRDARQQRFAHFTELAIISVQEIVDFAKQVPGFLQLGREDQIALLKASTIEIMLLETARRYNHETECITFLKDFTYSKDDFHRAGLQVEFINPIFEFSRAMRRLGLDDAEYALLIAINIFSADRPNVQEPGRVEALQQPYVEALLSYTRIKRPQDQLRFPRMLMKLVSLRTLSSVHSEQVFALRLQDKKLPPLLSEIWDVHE
hcDAF12 conf: confirmation of H. contortus DAF-12 agonists; activation, % at 6.8 µM; shares compounds with hcDAF12 agonist; HEK293 hcDAF-12 lit1-tk-luc reporter, luminescence; % of Δ7-dafachronic acid response; hit rate 61% among 3,400;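 active means mean activation across triplicate tests above the threshold derived from the earlier primary screen, cut at about 5.5% in these data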
Numbers stand for hits; . = inactive; / = not tested or not shown; ! = not confirmed by another sample. This is a sample that favours compounds with a hit; in the whole collection about 3.4% have one here.

SMILES	hcDAF12 agonist	NF-kB expr up	hgDAF-12 ag	APP 5'UTR act	ssDAF12 agonist	LXRb hcDAF ctr	hcDAF12 conf
c1ccc(-c2cccc3[nH]cc(-c4ccccc4)c23)cc1	.	/	.	/	.	/	/
Cc1nc(-c2ccc(O)c(O)c2)cs1	.	.	.	.	.	/	/
Cc1ccc(C2=NNC(C(O)C(O)C(O)C(C)O)S2)cc1 (centres undefined)	.	.	.	.	.	/	/
O=C(N/N=C/c1cc([N+](=O)[O-])ccc1O)c1ccc2c(c1)OCCO2	.	.	.	.	.	/	/
CN1N=C(C(=O)N2CCc3c([nH]c4ccccc34)C2c2ccccc2Cl)CCC1=O (centres undefined)	7.8	.	12	.	1.7	.	6.9
CC[C@@]1(c2ccc(C)cc2)C(=O)N(C(=O)OC)N1C(=O)OC	.	/	.	/	.	/	/
Cc1ccccc1NC(=O)/C(C#N)=C\c1ccsc1	7.4	.	.	.	.	.	6.9
COc1cccc(C(=O)Nc2nnc(C(C)C)s2)c1	6.8	/	.	198	.	.	7.3
C[C@H]1C(c2ccccc2F)O[C@]2(C[C@H](O)c3c(ccc4ccccc34)O2)C[C@@H]1O (some centres undefined)	.	/	.	/	.	/	/
Nc1cc2c(cc1Cl)-c1ccccc1C2	7.5	/	12	/	.	.	.
Cc1cc2nccc(-c3cccnc3)n2n1	.	.	.	.	.	/	/
O=C(Nc1nc2ccccc2[nH]1)c1cccc(Br)c1	8.6	/	12	/	.	.	7.1
COC(=O)CN1C(c2cccc(Cl)c2)=Nc2ccc(Cl)cc2C1c1ccccc1 (centres undefined)	10	.	.	.	.	.	.
Cc1cccc(OCc2cc(-c3ccccc3)no2)c1C	.	/	.	/	.	/	/
Cc1ccc(C(=O)C2CCN(CC(=O)N(C)C3CCCCC3)CC2)cc1	.	/	.	/	.	/	/
Cn1c(O)c(N=NC(=O)Cc2c[nH]c3ccccc23)c2ccccc21	.	/	.	/	.	/	/
CC(C)C(C(=O)Nc1ccccc1F)N1C(=O)c2ccccc2C1=O (centres undefined)	8.0	/	.	/	2.1	.	.
C=CCN1C(=O)[C@@H](CC(=O)NCCCOC)[C@]2(C(=O)OCC)CCCCC/C=C/12	.	/	.	/	.	/	/
COc1ccc(OCc2cc(C(=O)N(Cc3nccn3C)C(C)C)no2)c2ccccc12	7.3	/	.	/	.	.	6.9
CN(C)c1nc(N)nc(-c2nc3ccccc3s2)n1	9.3	.	11.1	.	1.6	.	15.6
Cc1ccc([N+](=O)[O-])cc1N=Cc1ccc(Br)s1	.	.	.	.	.	/	/
C=CCOC(=O)C1=C[C@H](C2CCCCC2)C[C@H](OCc2ccc(CO)cc2)O1	.	/	.	/	.	/	/
C=CCS/C(N)=N\N=C\c1c(O)ccc2ccccc12	14	/	17	/	1.9	.	11
CC[C@H](CCCc1ccc(F)cc1)CN(Cc1ccc(OC)cc1)S(=O)(=O)c1ccc(C)cc1	.	/	.	/	.	/	/
CCCn1c(C)cc(C(=O)COC(=O)c2nccnc2N)c1C	7.4	.	13	.	1.3	.	5.9
SMILES	hcDAF12 agonist	NF-kB expr up	hgDAF-12 ag	APP 5'UTR act	ssDAF12 agonist	LXRb hcDAF ctr	hcDAF12 conf
COc1cccc(/C=C2/SC(=S)N(CC(=O)NNC(=O)c3ccccc3OC)C2=O)c1	8.5	/	.	/	.	.	.
Cc1nc2cc(NC(=O)N3c4ccccc4CC3C)ccc2n1C (centres undefined)	6.9	4	.	/	1.3	.	8.2
O=C(Nc1nc2ccccc2[nH]1)c1ccc(Br)o1	11	3.6	17	.	1.4	.	7.4
Nc1cc(=O)[nH]c(=S)n1-c1ccccc1	.	.	.	.	.	/	/
O=C(NCCc1ccccc1)c1ccccc1NC(=O)C1CC=CCC1C(=O)O (centres undefined)	11	.	11	.	1.2	.	7.2
O=C(Nc1ccccc1O)c1ccc([N+](=O)[O-])cc1	7.0	/	.	/	1.4	.	.
O=C(Nc1ccc(Br)cc1)Nc1ccccc1Cl	7.7	/	.	/	.	.	.
COc1cccc(Nc2nnc(SCc3nc4ccccc4s3)s2)c1	7.0	.	.	.	.	.	10
